According to the supplement of paper PMC6555819:

System: VDR:RXRa (NR concentration 270 nM, RXRa partner concentration 90 nM)
Experiment: PBM binding z-score (relative to random genomic background probes); higher = stronger binding; sequences stand for … in GC…GCGATTGACAGCGTAGAATGAAGG
Protocol: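 Protein-binding microarray (Agilent 4x180K custom design, double-stranded 60-nt probes: 5' GC cap, 34-nt variable region, 24-nt constant primer region; full probe sequence given). Purified or IVT nuclear receptor:RXRα heterodimers (3:1 NR:RXRα, mostly 270:90 nM) or homodimers were incubated for 1 h in PBS with 2% milk and no ligand, then detected with Alexa488 antibodies. Fluorescence from o1-orientation probes (~5 replicates averaged) was converted to z-scores against 500 random hg19 background probes. Variable regions are seed direct-repeat (DR0–DR5) sites, all their single-nucleotide variants and half-site ablations.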

Question: Which PBM binding z-score does the source give for TCATATAGGTAAAAGGTGAAACTCGGTGTGGTAA here?
Answer: Its PBM binding z-score is 2.04.

Question: With AGTCAAAGTTCAGGATGAGGTAACGTAAAGCACG as the sequence, how does the PBM binding z-score read?
Answer: Its PBM binding z-score is 2.88.

Question: For TCTGCTAGGTCAACGATGGTCAGCTGATCTGCTA, which PBM binding z-score is on record?
Answer: Its PBM binding z-score is 1.73.

Question: With CAAGCTAGGTCACAGAGGTCAAAGTCCGTGCGTA as the sequence, how does the PBM binding z-score read?
Answer: The PBM binding z-score was 8.14.

Question: With CTCAAAAGGTCGGTTGAGGTGAGTATACGGATAA as the sequence, how does the PBM binding z-score read?
Answer: The PBM binding z-score was 2.54.

Question: For CCGACTGGGGCGAAGGTTACCATACTCAGTACGA, which PBM binding z-score is on record?
Answer: Its PBM binding z-score is 0.0154.

Question: CAGCCTAGGTCAGGGCCAGTGTAGGAGGAACGTT was tested. Which PBM binding z-score did it give?
Answer: The PBM binding z-score was 0.257.

Question: Which PBM binding z-score does the source give for GCAGACAGGAGAAACGCAGGTAACTCAGGGTGGC here?
Answer: The PBM binding z-score was -0.548.

Question: For CGTCCAAGGTCAAAGCTCAGTGAAGAGATGACGG, which PBM binding z-score is on record?
Answer: Its PBM binding z-score is 3.77.

Question: How did the PBM binding z-score turn out when ATCTCTAGGTAACCAAGATCAGTGAATGCCGAAC was run?
Answer: Its PBM binding z-score is 0.294.

Question: Which PBM binding z-score does the source give for ATATGTAGGTTAGCTGGGGACATTCAGACTAGGC here?
Answer: Its PBM binding z-score is 2.39.

Question: For TAGCCTAGGTCAGATTGGGCCAGTATACGCTATA, which PBM binding z-score is on record?
Answer: Its PBM binding z-score is 0.524.

Question: With TTATATAGGTAATACAGGTGAAAGTCGGCATCTA as the sequence, how does the PBM binding z-score read?
Answer: The PBM binding z-score was 0.727.

Question: Which PBM binding z-score does the source give for ACTAGCAGCCCAAGTTTGGGTCACTCAAACAAAG here?
Answer: The PBM binding z-score was 0.327.

Question: How did the PBM binding z-score turn out when TAGCCTAGGTCATGTGGGCCAGTATAGTGTCGGC was run?
Answer: The PBM binding z-score was 2.62.

Question: Which PBM binding z-score does the source give for CGTTACGGGTCAAGGTTATAGCACGGGTGGTACG here?
Answer: The PBM binding z-score was 3.62.

Question: How did the PBM binding z-score turn out when ATATGTAGGTTAGCTGGGGTCAGTCAGACTAGGC was run?
Answer: The PBM binding z-score was 4.52.

Question: With TCAGACAGGTGAAGGTAACTCAGGTACGCAGTCG as the sequence, how does the PBM binding z-score read?
Answer: The PBM binding z-score was 0.943.

Question: How did the PBM binding z-score turn out when CTCGAAAGGTCGGTTGAGTTGAGTATACGGATAA was run?
Answer: Its PBM binding z-score is 3.45.

Question: How did the PBM binding z-score turn out when CTACCAAGGTGAACTAGGTCGTTGATTACTATTC was run?
Answer: The PBM binding z-score was 3.56.

Question: For CCGAGTAGGTTTTGGGGCATTCAGGCAACGGTGA, which PBM binding z-score is on record?
Answer: The PBM binding z-score was -0.239.

Question: CCGACTGGGGCAGACAGGTTACCATACCATCCGG was tested. Which PBM binding z-score did it give?
Answer: Its PBM binding z-score is -0.343.

Question: For TCTCGGAGGACAAGAAGGTCAGAGCTTTCCAGAG, which PBM binding z-score is on record?
Answer: Its PBM binding z-score is 1.8.

Question: How did the PBM binding z-score turn out when TCATACAGGTAAAGGTGAAAGTCGAACGATATGA was run?
Answer: Its PBM binding z-score is 1.13.

Question: Which PBM binding z-score does the source give for ATAGAAAGGTCGACGAGGTGAGTATACACCGTTT here?
Answer: Its PBM binding z-score is 5.01.

Question: With TTACCAAGGTGAAGTTCGTTGATCCCTCTGTAGA as the sequence, how does the PBM binding z-score read?
Answer: Its PBM binding z-score is 1.49.

Question: Which PBM binding z-score does the source give for TGAATGAGGTTAAAGATCAGGGTACGTGGCGTCG here?
Answer: The PBM binding z-score was 2.38.

Question: CCTACTGGGCCAACGGTCATTGATTCCAATGCTC was tested. Which PBM binding z-score did it give?
Answer: Its PBM binding z-score is -0.502.

Question: TGTGAAAGTTCAAAGGTAACGTAAGTATCCACAC was tested. Which PBM binding z-score did it give?
Answer: Its PBM binding z-score is 4.88.

Question: CCGACTGGGGCAAAGGCTACCATACTCAGTACGA was tested. Which PBM binding z-score did it give?
Answer: Its PBM binding z-score is -0.358.

Question: With TTACCAAGGTGAGCGGAGGTCGTTGATCCAACTC as the sequence, how does the PBM binding z-score read?
Answer: The PBM binding z-score was 3.36.

Question: For ACTCGGAGGACAAAGGTCAGAGCGACGCCAGTGA, which PBM binding z-score is on record?
Answer: Its PBM binding z-score is 3.47.

Question: Which PBM binding z-score does the source give for ACTAGTTGGTCAGCTGAGGTTACACACAATTCGG here?
Answer: Its PBM binding z-score is 1.59.

Question: How did the PBM binding z-score turn out when ATCGAAAGGTCGAGATGAGTATAGAGAAAGGGAA was run?
Answer: The PBM binding z-score was 2.4.

Question: TGAATGAGGTTAAAAGATCAGGGAACGTTGCAAA was tested. Which PBM binding z-score did it give?
Answer: Its PBM binding z-score is 1.45.

Question: TCATATAGGTAAACACGTGAAAGTCCGTAAGTTA was tested. Which PBM binding z-score did it give?
Answer: Its PBM binding z-score is 0.885.

Question: TCAGACAGGCGAAGGTAACTCAGGTACGCAGTCG was tested. Which PBM binding z-score did it give?
Answer: Its PBM binding z-score is 0.498.

Question: With GCTAGCAGGCCATTTGGATCACTCAATGACGGGC as the sequence, how does the PBM binding z-score read?
Answer: Its PBM binding z-score is -0.73.

Question: How did the PBM binding z-score turn out when ATCGAAAGGTCGAAGGTGAGAATACCCACCCGAA was run?
Answer: Its PBM binding z-score is 2.7.

Question: CGAACTAGGTCATTGACAGGTCAGTGAATAGTAA was tested. Which PBM binding z-score did it give?
Answer: The PBM binding z-score was 3.9.
